Measurements published in the emibetuzumab library of Makowski et al. (2022).
The list shows a part of the results. How many sequences the whole screen found active is unknown.

B1: VH:VL chains; a variant is named by its letters at X, in order (parent)
chain 1: QVQLVQSGAEVKKPGASVKVSCKASGYTFTDYXMHWVRQAPGQGLEWMGXVNPNXXXTTYNQKFEGRVTMTTDTSTSTAYMELRSLRSDDTAVYYCARXNXLDXWGQGTTVTVSS
chain 2: DIQMTQSPSSLSASVGDRVTITCSVSSSVSSIYLHWYQQKPGKAPKLLIYSTSNLASGVPSRFSGSGSGTDFTLTISSLQPEDFATYYCQVYSGYPLTFGGGTKVEIK

Variants of: B1
Assay: yeast display scFab, FACS + sequencing
Conditions: with MET
Procedure, shortened: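 A yeast surface library of scFab variants carrying heavy-chain CDR mutations went through two magnetic enrichment rounds on Protein A beads coated with HGFR-Fc, then FACS. For sorting, cells were labelled for 3 h at room temperature with 1 nM HGFR-Fc and anti-Myc in PBSB containing 1% milk, and the top 50% of antigen-positive cells were gated. Input and round-3 sorted populations were deep sequenced in two replicates. A sequence was called an antigen binder if it appeared in both antigen-positive samples and a non-binder if it appeared only in the input.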

Variant | antigen binding call
DEKEGDAA | no binding
YAGGAYLY | no binding
YRGGAAWY | binds
YEGGADVD | no binding
YRGGAAWD | binds
YRRRGSVD | binds
YRRRGFGD | no binding
YTGTSDLD | no binding
YRRRGSLD | binds
YRARGDLD | binds
YRRRGFVD | binds
DGARNSGV | no binding
FAGRAAWA | no binding
SETTDDVA | no binding
AGGGNDVY | no binding
YRRRSSVD | binds
YARRGSLD | binds
YRRRGAVD | binds
YRRRGYVD | no binding
YTERGDVD | no binding
YRRRGDVD | binds
DARRGSGD | no binding
YARADSLD | no binding

Variant | antigen binding call
SEGTGDWV | no binding
VEEEGDSA | no binding
VETEGDVA | no binding
YRRRGSWD | binds
YRRRGDLD | binds
YRREGSLD | binds
AEARSDGA | no binding
SEGRGDVY | no binding
SRGRGAWY | binds
SEGRGAWY | binds
AEGRGAVY | no binding
VETGNDGV | no binding
ATRGADAV | no binding
YREGDFVD | no binding
YAGRGVVD | no binding
YAGTGVVD | no binding
YRGGGVVD | binds
YRGRGFVD | binds
YRGRGVVD | binds
YRGRDFVD | no binding
VTGGDSWF | no binding
AGTRSFGY | no binding
FRAGGSVD | binds

Variant | antigen binding call
FRAGGAVD | binds
FTEEGAVD | no binding
FRATSAVD | no binding
VKAGDSGA | no binding
DKAGGDGS | no binding
SKTKSSAS | no binding
VKEGGDVA | no binding
YKARGSGS | binds
VKARGSGA | binds
VTTKSSVA | no binding
VKKTGSGA | no binding
YKAGGSAS | binds
VKARGSVA | binds
VAGGDDGF | no binding
SKTKSDGV | no binding
YKARGSGA | binds
VKEGGSSA | no binding
YKARGAWA | binds
VKARGSLA | binds
YEARNAGA | no binding
YKARGAGA | binds
VKERGAVA | no binding
YTERAAWA | no binding

Variant | antigen binding call
YMAEGSGA | no binding
SAAGSVWY | no binding
VKEGGDGA | no binding
DEAGDAVV | no binding
SRGRGAWF | binds
SRGRGAGF | binds
SAGRGFGF | no binding
VKRGSSSD | binds
AKTGDSSD | no binding
YKRGSSSD | binds
YKAGGYSD | no binding
AKGKASSD | no binding
YKAGDSSD | binds
YARADSSD | no binding
YKRKSASD | binds
AKAADSSD | no binding
VAEKGDVF | no binding
VTGEDDWV | no binding
DREGDDAV | no binding
SEARSDSF | no binding
YKRRDASD | no binding
YKRGSASD | binds
AKAGGASD | no binding

Variant | antigen binding call
DTTGSDAV | no binding
VAGTDDWV | no binding
YRAGGFVV | binds
YRRRGFVV | binds
YTATGFAV | no binding
YRATDFVV | no binding
YRRRGFAV | binds
YRRGGFVV | binds
ATAGSASD | no binding
DRGGDDWV | no binding
STGTSDLY | no binding
AATTDSGD | no binding
SAREGDAV | no binding
YRRGASSS | binds
YTRGASSS | binds
YTRGADLA | no binding
YTRGADGS | no binding
AETKGSLA | no binding
SAAGGAAV chain 1 L45S | no binding
DAEEDAGY | no binding
FTGEAAGD | no binding
VKKEDAGD | no binding
FGRGTSGD | no binding

Variant | antigen binding call
FKRGDAGD | binds
FGRRTYGD | binds
FAARSYGD | no binding
FRRGDALD | binds
FKTKSAGD | no binding
FRRGDAGD | binds
STAEDDWV | no binding
VTAGDDAV | no binding
AARADDVA | no binding
YKTRGAGD chain 1 Q43R | binds
VTTRGAVA | no binding
VRTRGAVD | binds
YRTRGASD | binds
VTTGGAVD | no binding
YRTRGAVD | binds
DTTKGDGS | no binding
VEKGGDGV | no binding
DATRGAGD | no binding
YRTRGAGD | binds
